From the supplement of paper PMC10849652
Of roughly 7,900 targets only a part is listed; those with a hit were picked by preference. About 0.6% of all pairs of compound and target were hits. Unmarked numbers belong to inactive results.

Legend:
Assay in all cases: log2 fold change, soluble protein after heating vs DMSO (PISA); higher = thermal stabilisation; K562 cells, 10 uM, 30 min; active = over 0.2 and 3.5 SD of the protein, either way, in both replicates (recomputed)
[1] = compound: C#Cc1cccc(Nc2ncnc3cc(OCCOC)c(OCCOC)cc23)c1 [erlotinib]
Summary of the method: (§1)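 Quantification of soluble protein used TMTpro 16plex LC-MS/MS, with channel sums equalised. Samples were the supernatant after 21,000xg for 90 min of pooled aliquots from K562 cells (2×10^6 cells/mL) treated with 10 μM compound for 30 min, heated for 3 min over 48°C-58°C, and extracted in PBS with 0.5% NP-40 at 4°C. Values, from duplicates, describe thermal stability against control samples on a log2 fold-change scale.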

[2] = compound: C/C(=N\NC(=O)C1=CC(=CC=C1)S(=O)(=O)N2CCOCC2)/C3=C(C=CC(=C3)Cl)O
Summary of the method: as §1

[3] = compound: C1=CC(=C(C=C1Cl)C2=NC3=NC=CN=C3C(=N2)NC4=CC=NC=C4)F
Summary of the method: as §1

[4] = compound: C1=CC(=CC=C1C2=NC3=C(N2)C=C(C=C3)C(=O)N)OC4=CC=C(C=C4)Cl
Summary of the method: as §1

[5] = compound: C1=CC2=C(C=CC(=C2)/C=C\3/C(=O)NC(=NCC4=CC=CS4)S3)N=C1
Summary of the method: as §1

[6] = compound: C1=CC2=NC=CN=C2C=C1/C=C/3\C(=O)NC(=O)S3
Summary of the method: as §1

[7] = compound: C1=CC=C(C=C1)C2=NC(=C(N2)C3=CC=NC=C3)C4=CC(=C(C=C4)Cl)O
Summary of the method: as §1

[8] = compound: C1=CC=C2C(=C1)C3=NNC4=CC=CC(=C43)C2=O
Summary of the method: as §1

[9] = compound: C1CCN(C1)C(=O)NC2=CC=CC(=C2)NC3=NC=C(C(=N3)NCCC4=CN=CN4)Br
Summary of the method: as §1

[10] = compound: C1CN(CCC1(CC2=CC=C(C=C2)Cl)N)C3=NC=NC4=C3C=CN4
Summary of the method: as §1

[11] = compound: C1COCCN1CCN2C3=CC=CC=C3N=C2NC(=O)C4=CC(=CC=C4)[N+](=O)[O-] [IRAK-1-4 Inhibitor I]
Summary of the method: as §1

[12] = compound: C=CC(=O)N1CCC[C@@H](n2nc(-c3ccc(Oc4ccccc4)cc3)c3c(N)ncnc32)C1 [ibrutinib]
Summary of the method: as §1

[13] = compound: CC(=O)c1cnc2ccc(-c3cc(Cl)c(O)c(Cl)c3)nc2c1N[C@H]1CC[C@H](CN(C)C)CC1
Summary of the method: as §1

[14] = compound: CC(C)(C)Cn1c(N)nc2ccc(-c3[nH]c(C(C)(C)C)nc3-c3ccc(F)cc3)nc21 [ralimetinib]
Summary of the method: as §1

[15] = compound: CC(C)(O)CC(=O)NCCn1ccc2ncnc(Nc3ccc(Oc4cccc(C(F)(F)F)c4)c(Cl)c3)c21
Summary of the method: as §1

[16] = compound: CC(C)C1=C2N=C(C=C(N2N=C1)NCC3=CC=CC=C3)NCCCCCCN
Summary of the method: as §1

[17] = compound: CC(C)C[C@@H](C=O)NC(=O)[C@H](CC(C)C)NC(=O)[C@H](CC(C)C)NC(=O)OCc1ccccc1
Summary of the method: as §1

[18] = compound: CC(C)N(C[C@H]1O[C@@H](n2cnc3c(N)ncnc32)[C@H](O)[C@@H]1O)[C@H]1C[C@@H](CCc2nc3cc(C(C)(C)C)ccc3[nH]2)C1 [pinometostat]
Summary of the method: as §1

[19] = compound: CC1=C(C(CC(=O)N1)C2=CC=C(C=C2)C(F)(F)F)C(=O)NC3=C(C=C4C(=C3)C=NN4)F
Summary of the method: as §1

[20] = compound: CC1=C(C2=C(C=C1)C(=O)C3=CC=CC=C3N2CCCN)C
Summary of the method: as §1

Sequence of UniProt Q14151 (Q14151 whole entry, looked up): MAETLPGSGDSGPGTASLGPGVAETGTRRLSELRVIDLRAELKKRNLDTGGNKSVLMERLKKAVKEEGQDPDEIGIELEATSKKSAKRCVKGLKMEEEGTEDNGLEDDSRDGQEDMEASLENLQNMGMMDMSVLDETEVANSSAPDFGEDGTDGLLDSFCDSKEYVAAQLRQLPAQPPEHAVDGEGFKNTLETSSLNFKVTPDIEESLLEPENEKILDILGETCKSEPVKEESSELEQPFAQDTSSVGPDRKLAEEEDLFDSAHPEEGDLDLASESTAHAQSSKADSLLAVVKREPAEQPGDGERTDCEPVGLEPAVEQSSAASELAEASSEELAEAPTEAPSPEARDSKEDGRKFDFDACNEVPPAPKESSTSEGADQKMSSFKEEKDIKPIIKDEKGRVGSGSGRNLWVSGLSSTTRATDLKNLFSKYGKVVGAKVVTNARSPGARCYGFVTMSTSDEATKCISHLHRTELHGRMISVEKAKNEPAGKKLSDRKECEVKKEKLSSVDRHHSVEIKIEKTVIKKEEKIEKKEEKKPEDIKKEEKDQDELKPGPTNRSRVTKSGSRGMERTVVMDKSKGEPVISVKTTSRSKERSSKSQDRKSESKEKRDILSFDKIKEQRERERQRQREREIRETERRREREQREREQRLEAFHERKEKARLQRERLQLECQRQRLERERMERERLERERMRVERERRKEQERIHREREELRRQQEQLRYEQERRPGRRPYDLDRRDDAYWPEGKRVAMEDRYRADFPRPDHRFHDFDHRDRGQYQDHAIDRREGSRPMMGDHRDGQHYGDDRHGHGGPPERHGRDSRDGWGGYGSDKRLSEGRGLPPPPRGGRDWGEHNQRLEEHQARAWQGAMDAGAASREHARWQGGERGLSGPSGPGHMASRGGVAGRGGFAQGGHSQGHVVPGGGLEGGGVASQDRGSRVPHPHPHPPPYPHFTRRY
Sequence of UniProt O00560 (O00560 whole entry, looked up): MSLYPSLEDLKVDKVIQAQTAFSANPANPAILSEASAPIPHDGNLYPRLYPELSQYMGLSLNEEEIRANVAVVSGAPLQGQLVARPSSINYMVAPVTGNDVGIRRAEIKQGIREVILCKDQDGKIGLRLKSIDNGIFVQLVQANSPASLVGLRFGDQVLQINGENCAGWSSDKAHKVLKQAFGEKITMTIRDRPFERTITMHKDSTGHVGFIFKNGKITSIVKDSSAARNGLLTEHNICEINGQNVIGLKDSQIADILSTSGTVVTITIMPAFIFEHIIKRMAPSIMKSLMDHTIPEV
Sequence of UniProt Q99643 (Q99643 whole entry, looked up): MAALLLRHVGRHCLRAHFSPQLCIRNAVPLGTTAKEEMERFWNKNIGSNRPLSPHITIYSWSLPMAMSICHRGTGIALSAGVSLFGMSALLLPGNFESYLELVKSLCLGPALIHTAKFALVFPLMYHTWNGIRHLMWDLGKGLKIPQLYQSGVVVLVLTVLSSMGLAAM
Sequence of UniProt P58004 (P58004 whole entry, looked up): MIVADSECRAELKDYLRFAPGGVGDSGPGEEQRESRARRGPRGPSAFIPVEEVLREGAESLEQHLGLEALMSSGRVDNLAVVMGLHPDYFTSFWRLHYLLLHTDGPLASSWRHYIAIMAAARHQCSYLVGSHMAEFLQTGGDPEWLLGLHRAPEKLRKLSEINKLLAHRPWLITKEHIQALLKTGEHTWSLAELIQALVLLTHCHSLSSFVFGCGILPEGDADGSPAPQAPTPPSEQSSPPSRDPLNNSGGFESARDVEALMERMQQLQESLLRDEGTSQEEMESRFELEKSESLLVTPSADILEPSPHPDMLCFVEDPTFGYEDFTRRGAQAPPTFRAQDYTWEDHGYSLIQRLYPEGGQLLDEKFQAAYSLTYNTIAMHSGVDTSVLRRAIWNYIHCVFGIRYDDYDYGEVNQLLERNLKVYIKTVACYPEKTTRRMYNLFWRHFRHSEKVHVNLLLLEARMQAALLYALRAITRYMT
Sequence of UniProt Q9HB90 (Q9HB90 whole entry, looked up): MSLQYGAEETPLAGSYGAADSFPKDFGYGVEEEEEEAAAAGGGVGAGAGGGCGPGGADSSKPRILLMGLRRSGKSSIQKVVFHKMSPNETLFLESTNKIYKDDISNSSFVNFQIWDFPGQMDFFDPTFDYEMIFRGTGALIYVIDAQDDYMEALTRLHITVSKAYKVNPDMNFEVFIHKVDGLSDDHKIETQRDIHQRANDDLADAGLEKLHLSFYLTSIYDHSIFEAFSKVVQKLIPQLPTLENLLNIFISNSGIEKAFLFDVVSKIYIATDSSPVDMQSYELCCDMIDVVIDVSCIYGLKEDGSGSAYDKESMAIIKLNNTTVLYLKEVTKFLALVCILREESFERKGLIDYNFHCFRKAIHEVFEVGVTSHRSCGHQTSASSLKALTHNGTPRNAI
Sequence of UniProt Q96EV2 (Q96EV2 whole entry, looked up): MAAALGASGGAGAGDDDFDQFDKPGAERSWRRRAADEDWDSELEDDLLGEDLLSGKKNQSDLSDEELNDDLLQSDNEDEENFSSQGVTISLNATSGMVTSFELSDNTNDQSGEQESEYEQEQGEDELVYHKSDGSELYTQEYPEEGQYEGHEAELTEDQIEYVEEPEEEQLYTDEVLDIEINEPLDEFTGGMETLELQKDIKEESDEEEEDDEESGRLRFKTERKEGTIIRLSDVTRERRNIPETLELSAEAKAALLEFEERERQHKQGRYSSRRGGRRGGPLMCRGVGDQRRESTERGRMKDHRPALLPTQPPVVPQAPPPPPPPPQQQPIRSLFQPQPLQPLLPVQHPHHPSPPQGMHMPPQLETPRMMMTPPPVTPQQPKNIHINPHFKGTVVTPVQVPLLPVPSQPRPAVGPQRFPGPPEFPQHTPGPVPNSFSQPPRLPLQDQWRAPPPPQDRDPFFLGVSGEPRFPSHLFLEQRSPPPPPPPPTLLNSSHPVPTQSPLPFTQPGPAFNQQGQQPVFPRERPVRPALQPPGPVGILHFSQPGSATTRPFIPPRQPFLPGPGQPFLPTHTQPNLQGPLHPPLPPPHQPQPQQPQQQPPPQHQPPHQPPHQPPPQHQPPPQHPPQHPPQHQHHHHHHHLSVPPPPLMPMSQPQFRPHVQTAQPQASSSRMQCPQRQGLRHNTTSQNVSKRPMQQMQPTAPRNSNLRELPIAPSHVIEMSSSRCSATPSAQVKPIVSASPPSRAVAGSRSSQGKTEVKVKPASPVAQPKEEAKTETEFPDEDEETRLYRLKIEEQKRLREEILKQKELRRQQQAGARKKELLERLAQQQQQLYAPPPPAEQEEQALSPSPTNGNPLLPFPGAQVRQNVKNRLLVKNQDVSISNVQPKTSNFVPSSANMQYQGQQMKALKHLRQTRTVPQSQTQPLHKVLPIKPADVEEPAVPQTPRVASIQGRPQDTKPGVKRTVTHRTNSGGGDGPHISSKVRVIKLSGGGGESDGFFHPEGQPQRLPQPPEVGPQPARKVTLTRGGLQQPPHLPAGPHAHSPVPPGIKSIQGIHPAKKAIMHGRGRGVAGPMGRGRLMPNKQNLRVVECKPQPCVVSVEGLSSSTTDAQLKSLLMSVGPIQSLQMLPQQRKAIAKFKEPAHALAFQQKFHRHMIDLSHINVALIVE
Sequence of UniProt Q01974 (Q01974 whole entry, looked up): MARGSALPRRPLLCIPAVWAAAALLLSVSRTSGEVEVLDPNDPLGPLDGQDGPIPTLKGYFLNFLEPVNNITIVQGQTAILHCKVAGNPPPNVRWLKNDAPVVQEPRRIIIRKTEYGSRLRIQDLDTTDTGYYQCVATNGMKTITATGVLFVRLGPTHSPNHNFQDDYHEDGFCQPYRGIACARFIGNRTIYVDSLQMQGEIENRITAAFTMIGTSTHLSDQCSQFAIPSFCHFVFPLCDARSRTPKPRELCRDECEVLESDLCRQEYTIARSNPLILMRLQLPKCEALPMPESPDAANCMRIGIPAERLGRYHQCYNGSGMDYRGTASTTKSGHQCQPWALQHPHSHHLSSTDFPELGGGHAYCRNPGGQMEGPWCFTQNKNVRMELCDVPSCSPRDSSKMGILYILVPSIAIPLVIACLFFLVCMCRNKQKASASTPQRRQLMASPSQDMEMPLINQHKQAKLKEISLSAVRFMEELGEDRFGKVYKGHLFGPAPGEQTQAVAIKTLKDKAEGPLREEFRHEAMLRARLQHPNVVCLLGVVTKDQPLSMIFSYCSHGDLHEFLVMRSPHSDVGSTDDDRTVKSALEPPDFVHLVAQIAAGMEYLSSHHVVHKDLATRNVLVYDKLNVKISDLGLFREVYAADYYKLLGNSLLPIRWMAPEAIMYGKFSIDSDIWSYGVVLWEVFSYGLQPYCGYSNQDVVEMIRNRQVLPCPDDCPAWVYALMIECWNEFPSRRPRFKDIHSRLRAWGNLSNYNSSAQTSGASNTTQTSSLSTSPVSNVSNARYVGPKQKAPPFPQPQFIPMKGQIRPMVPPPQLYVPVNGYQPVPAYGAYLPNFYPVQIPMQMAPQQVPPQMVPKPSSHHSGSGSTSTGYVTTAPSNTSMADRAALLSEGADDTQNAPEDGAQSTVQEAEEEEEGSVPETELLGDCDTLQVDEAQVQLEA
Sequence of UniProt Q99961 (Q99961 whole entry, looked up): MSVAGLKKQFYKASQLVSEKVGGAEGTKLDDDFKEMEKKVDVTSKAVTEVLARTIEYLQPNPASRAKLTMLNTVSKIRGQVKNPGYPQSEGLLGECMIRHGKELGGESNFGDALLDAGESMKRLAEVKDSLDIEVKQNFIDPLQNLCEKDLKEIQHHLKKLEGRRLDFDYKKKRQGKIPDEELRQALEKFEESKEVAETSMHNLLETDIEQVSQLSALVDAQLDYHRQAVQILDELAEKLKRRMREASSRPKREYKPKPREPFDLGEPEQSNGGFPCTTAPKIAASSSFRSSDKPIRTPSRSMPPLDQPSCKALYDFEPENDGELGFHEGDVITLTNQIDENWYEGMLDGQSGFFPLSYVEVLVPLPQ

Row | Target | log2 fold change [1] | log2 fold change [2] | log2 fold change [3] | log2 fold change [4] | log2 fold change [5] | log2 fold change [6] | log2 fold change [7] | log2 fold change [8] | log2 fold change [9] | log2 fold change [10] | log2 fold change [11] | log2 fold change [12] | log2 fold change [13] | log2 fold change [14] | log2 fold change [15] | log2 fold change [16] | log2 fold change [17] | log2 fold change [18] | log2 fold change [19] | log2 fold change [20]
1 | ROR2 (UniProt Q01974) | -0.045 | 0.058 | 0.01 | 0.023 | 0.02 | 0.011 | 0.076 | -0.024 | -0.041 | -0.001 | -0.003 | -0.014 | -0.72 (active) | 0.045 | -0.058 | -0.018 | -0.001 | 0.045 | -0.059 | 0.115
2 | SESN2 (UniProt P58004) | 0.154 | 0.108 | -0.039 | -0.003 | 0.016 | 0.007 | -0.009 | -0.008 | -0.041 | -0.109 | -0.143 | 0.034 | 0 | 0.21 | -0.049 | -0.407 | 0.055 | 0.081 | 0.041 | -0.017
3 | RTN4IP1 (UniProt Q8WWV3) | 0.016 | 0 | 0.041 | 0.066 | 0.048 | -0.08 | 0.014 | 0.027 | -0.064 | 0.074 | -0.036 | 0.214 | -0.326 | 0.034 | -0.046 | 0.063 | -0.009 | 0.02 | -0.039 | 0.14
4 | RSPRY1 (UniProt Q96DX4) | 0.028 | 0.079 | 0.016 | 0.041 | 0.017 | -0.042 | -0.006 | -0.026 | -0.014 | 0.033 | 0.018 | 0.027 | 0.02 | -0.019 | -0.036 | 0 | 0.079 | -0.048 | 0.033 | -0.066
5 | RRAGC (UniProt Q9HB90) | 0.014 | 0.03 | 0.047 | -0.007 | 0.019 | 0.013 | -0.051 | -0.02 | 0.014 | 0.052 | 0.033 | -0.009 | -0.057 | -0.056 | 0.004 | -0.18 | 0.068 | -0.008 | 0.024 | 0.034
6 | SCAMP2 (UniProt H3BUB6) | 0.182 | -0.331 | -0.143 | 0.039 | 0.372 | -0.163 | -0.281 | -0.143 | 0.218 | -0.003 | 0.078 | 0.103 | -0.171 | -0.278 | 0.102 | -0.055 | 0.192 | 0.053 | 0.111 | 0.059
7 | SH3GL1 (UniProt Q99961) | 0.024 | 0.068 | 0.013 | 0.003 | 0.058 | 0.022 | 0.019 | 0.004 | -0.047 | -0.045 | -0.09 | -0.021 | -0.059 | 0.052 | -0.097 | -0.238 | 0.013 | 0.032 | 0.018 | 0.037
8 | SAFB2 (UniProt Q14151) | 0.015 | -0.135 | -0.294 | 0.071 | -0.148 | 0.049 | 0.014 | -0.015 | -0.037 | -0.041 | -0.065 | -0.012 | 0.026 | 0.037 | 0.165 | 0.042 | 0.049 | 0.05 | 0.018 | -0.074
9 | SDCBP (UniProt O00560) | -0.048 | -0.1 | -0.058 | 0.047 | -0.036 | -0.008 | 0.034 | 0.002 | -0.021 | -0.045 | 0.021 | 0.139 | -0.02 | -0.036 | -0.064 | -0.671 (active) | 0.181 | 0.057 | 0.073 | -0.007
10 | RBM26 isoform 2 (UniProt Q5T8P6) | 0.174 | 0.216 | 0.25 | -0.004 | -0.018 | 0 | 0.113 | 0.002 | -0.027 | 0.012 | -0.086 | 0.032 | -0.179 | -0.021 | -0.16 | -0.295 | 0.024 | -0.022 | 0.014 | 0.06
11 | RBM33 (UniProt Q96EV2) | 0.017 | 0.04 | -0.022 | -0.011 | 0 | 0.01 | 0.001 | -0.114 | 0.034 | 0.038 | -0.058 | 0.024 | -0.063 | 0.014 | 0.046 | -0.018 | -0.01 | -0.01 | 0.001 | -0.282 (active)
12 | SDHC (UniProt Q99643) | -0.017 | 0.033 | -0.015 | 0.033 | -0.013 | 0.17 | 0.104 | 0.102 | 0.008 | 0.02 | 0.095 | 0.004 | 0.025 | -0.055 | -0.185 | 0.012 | -0.286 | -0.086 | 0.193 | 0.108
